The text below walks through data of PubChem BioAssay (NCI).

Some test systems named below: HCT-15 colon; HT29 colon; SNB-75 CNS; U251 CNS; PC-3 prostate; SK-MEL-5 melanoma; UACC-62 melanoma; LOX IMVI melanoma; SK-MEL-28 melanoma; SK-MEL-2 melanoma; EKVX NSCLC; SN12C renal; UO-31 renal; TK-10 renal; ACHN renal; CAKI-1 renal; A498 renal; CCRF-CEM leukemia; MOLT-4 leukemia.
Test in all cases: NCI-60 one-dose screen, 48 h (100 = growth as untreated, 0 = no growth, -100 = all killed)
What all share (settings): 10 µM unless noted

The panel holds about 83,000 compounds, 20% with a hit somewhere; the sample as a whole holds those more often.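 48-hour exposure, single concentration, 96-well plates; percent growth endpoint where 0 means no net growth. Active: below 10.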 A number with no mark means an inactive call. Calls of active or inactive are those of the source.

With `NS(=O)(=O)c1ccc(Nc2nc3n[nH]c(Nc4ccccc4)c3c(=O)[nH]2)cc1`, the growth is 108% with HCT-15 colon; 101% in the assay on HT29 colon; 70.8% in the assay with SNB-75 CNS; 101% in the assay on U251 CNS; 92.1% in the assay with PC-3 prostate; 99% with SK-MEL-5 melanoma. The growth is 105% with UACC-62 melanoma; 101% with LOX IMVI melanoma; 111% in the assay with SK-MEL-28 melanoma; 101% with SK-MEL-2 melanoma; 107% in the assay on EKVX NSCLC; 103% with SN12C renal. Besides, the growth was 74.9% in the assay on UO-31 renal; 106% with TK-10 renal; 109% in the assay with ACHN renal; 88.7% in the assay with CAKI-1 renal; 88.9% in the assay with A498 renal; 105% in the assay on CCRF-CEM leukemia. Moreover, in the assay with MOLT-4 leukemia, the growth is 89.2%.
In the case of `CCN(CC)Cc1cc(Nc2c3ccccc3nc3cc(Cl)ccc23)ccc1O`, the growth was -28.6% (active) in the assay on HCT-15 colon; -38.3% (active) in the assay with HT29 colon; -100% (active) in the assay on SNB-75 CNS; -51.6% (active) with U251 CNS; -41.5% (active) in the assay with PC-3 prostate; -100% (active) in the assay with SK-MEL-5 melanoma. The growth is -97.2% (active) in the assay on UACC-62 melanoma; -86.5% (active) in the assay on LOX IMVI melanoma; -79.3% (active) with SK-MEL-28 melanoma; -74.2% (active) in the assay on SK-MEL-2 melanoma; -55.1% (active) in the assay with EKVX NSCLC; -36.9% (active) in the assay with SN12C renal. For the same compound, the growth was -72.9% (active) in the assay on UO-31 renal; -65.6% (active) with TK-10 renal; -97.3% (active) in the assay with ACHN renal; -75% (active) in the assay on CAKI-1 renal; -61.4% (active) in the assay with A498 renal; -11.9% (active) in the assay on CCRF-CEM leukemia. For the same compound, in the assay on MOLT-4 leukemia, the growth was -28.9% (active).
Regarding `CCCCOc1ccc(NC(=O)n2nc(NC(C)=O)c3cc(NC(C)=O)ccc32)cc1`, the growth in the assay with HCT-15 colon is 88.9%; with HT29 colon, 85.5%; in the assay with SNB-75 CNS, 114%; with U251 CNS, 96.2%; in the assay with PC-3 prostate, 76.6%; with SK-MEL-5 melanoma, 101%. The growth in the assay on UACC-62 melanoma was 91.8%; with LOX IMVI melanoma, 98.5%; in the assay with SK-MEL-28 melanoma, 126%; with SK-MEL-2 melanoma, 95%; with EKVX NSCLC, 68.7%; with SN12C renal it was 92.2%. In addition, the growth in the assay on UO-31 renal is 80.9%; in the assay with TK-10 renal, 89.9%; in the assay on ACHN renal, 95.3%; with CAKI-1 renal, 89.2%; in the assay on A498 renal it was 105%; with CCRF-CEM leukemia, 62.1%. In addition, the growth with MOLT-4 leukemia was 52%.
Regarding `OCCNCCNc1c2ccccc2nc2ccccc12`, the growth in the assay on HCT-15 colon was 97.2%; in the assay on HT29 colon, 58%; in the assay with SNB-75 CNS, 93.3%; in the assay on U251 CNS, 55.3%; in the assay with PC-3 prostate it was 87.5%; with SK-MEL-5 melanoma, 88.4%. Further, the growth in the assay on UACC-62 melanoma was 66.6%; with LOX IMVI melanoma, 37.8%; in the assay with SK-MEL-28 melanoma, 114%; in the assay with SK-MEL-2 melanoma it was 68.5%; in the assay on EKVX NSCLC, 109%; with SN12C renal, 52.2%. Besides, the growth in the assay with UO-31 renal was 65.4%; with TK-10 renal, 82.7%; in the assay on ACHN renal it was 65.3%; in the assay on CAKI-1 renal, 94.9%; in the assay with A498 renal, 83%; with CCRF-CEM leukemia, 65.4%. Besides, in the assay with MOLT-4 leukemia, the growth was 16.7%.
Consider `O=C1C[C@H](Sc2nc(-c3ccc(F)cc3)cc(C(F)(F)F)n2)[C@H]2CO[C@@H]1O2`, for which the growth in the assay with HCT-15 colon was 63.1%; with HT29 colon it was 75.5%; in the assay with SNB-75 CNS, 98.3%; with U251 CNS, 98.9%; with PC-3 prostate it was 96.2%; in the assay on SK-MEL-5 melanoma it was 97.5%. The growth with UACC-62 melanoma is 98.2%; in the assay with LOX IMVI melanoma, 34.8%; in the assay with SK-MEL-28 melanoma it was 105%; in the assay on SK-MEL-2 melanoma it was 107%; in the assay on EKVX NSCLC it was 107%; in the assay with SN12C renal it was 92.4%. Moreover, the growth with UO-31 renal is 88.3%; in the assay on TK-10 renal, 99.2%; in the assay on ACHN renal it was 88.9%; in the assay with CAKI-1 renal, 81.5%; in the assay on A498 renal, 105%; with CCRF-CEM leukemia, 51.1%. In the assay with MOLT-4 leukemia, the growth was 78.3%.
With `COc1ccc(CCN2CCCn3c2nc2ccccc2c3=O)cc1`, the growth in the assay on HCT-15 colon was 22.2%; in the assay on HT29 colon, 11.8%; with SNB-75 CNS it was 17.5%; with U251 CNS it was 29%; with PC-3 prostate it was 42%; with SK-MEL-5 melanoma it was 15.5%. The growth with UACC-62 melanoma was 26.5%; in the assay on LOX IMVI melanoma it was 15.1%; with SK-MEL-28 melanoma it was 49.6%; with SK-MEL-2 melanoma, 51.1%; with EKVX NSCLC it was 45.7%; in the assay on SN12C renal, 45%. Moreover, the growth with UO-31 renal was 41.1%; in the assay on TK-10 renal, 69.3%; in the assay with ACHN renal, 40.4%; in the assay on CAKI-1 renal, 41.7%; in the assay with A498 renal it was -3.97% (active); with CCRF-CEM leukemia, 21.1%. Moreover, the growth with MOLT-4 leukemia is 18.5%.
Take `NS(=O)(=O)N(c1cc(C(F)(F)F)cc(C(F)(F)F)c1)C1CCN(Cc2ccc(F)cc2)CC1`: the growth in the assay with HCT-15 colon was 24.4%; in the assay on HT29 colon, 8.44% (active); in the assay with SNB-75 CNS, 55.3%; in the assay on U251 CNS, 59.8%; in the assay on PC-3 prostate, 34.2%; with SK-MEL-5 melanoma it was 32.2%. Moreover, the growth in the assay with UACC-62 melanoma is 57.1%; in the assay on LOX IMVI melanoma, 68.9%; with SK-MEL-28 melanoma, 82.1%; in the assay with SK-MEL-2 melanoma it was 74.2%; with EKVX NSCLC, 72.2%; in the assay on SN12C renal it was 42.2%. Further, the growth with UO-31 renal was 35.6%; in the assay on TK-10 renal it was 81.4%; in the assay with ACHN renal, 75.2%; in the assay on CAKI-1 renal, 62.5%; in the assay on A498 renal it was 76.3%; in the assay on CCRF-CEM leukemia, 64%. Moreover, the growth in the assay on MOLT-4 leukemia is 39%.
Regarding `CCCCCCCCCCCCCCCC(=O)OCC1OC(n2cnc3c(=S)nc(N)[nH]c32)C(OC(=O)CCCCCCCCCCCCCCC)C1OC(=O)CCCCCCCCCCCCCCC` (configuration not stated), the growth in the assay on HCT-15 colon was 55.1%; with HT29 colon, 37.7%; in the assay on SNB-75 CNS, 78.2%; with U251 CNS, 83.7%; in the assay with PC-3 prostate, 78.8%; in the assay on SK-MEL-5 melanoma it was 96.7%. Besides, the growth with UACC-62 melanoma was 31.7%; with LOX IMVI melanoma it was 21.7%; in the assay with SK-MEL-28 melanoma, 130%; in the assay on SK-MEL-2 melanoma, 54.7%; in the assay on EKVX NSCLC, 48.6%; in the assay on SN12C renal it was 84.2%. Moreover, the growth was 50% in the assay on UO-31 renal; 35.7% in the assay on TK-10 renal; 75% in the assay on ACHN renal; 49.4% in the assay on CAKI-1 renal; 116% with A498 renal; 15.9% in the assay on CCRF-CEM leukemia. Further, the growth with MOLT-4 leukemia is -24% (active).
